The text below walks through data of PubChem BioAssay (NCI).

Some test systems named below: SN12C renal; UO-31 renal; TK-10 renal; ACHN renal; CAKI-1 renal; A498 renal; CCRF-CEM leukemia; MOLT-4 leukemia; SR leukemia.
Holding throughout (assay): NCI-60 one-dose screen, 48 h (100 = growth as untreated, 0 = no growth, -100 = all killed)
Common to all, as to conditions: 10 µM unless noted

Compounds without any hit were thinned out: in the full panel of roughly 83,000, 20% have a hit.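 Plates (96-well) were seeded with cells, treated with compound at one concentration, and incubated for 48 hours before percent growth was determined.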 Values without a mark were called inactive. The source made the active and inactive calls. The calls were made as follows: active = growth percent below 10; inactive = the rest.

On to `O=C1c2ccc3c4c(ccc(c24)C(=O)N1CCCCO)C(=O)N(CCCCO)C3=O`, for which the growth in the assay on SN12C renal is 72%; in the assay with UO-31 renal, 24.4%; in the assay with TK-10 renal it was 22.5%; with ACHN renal, 43.9%; in the assay with CAKI-1 renal, 35.4%; in the assay with A498 renal, 56.2%. In addition, the growth was 6.38% (active) in the assay on CCRF-CEM leukemia, 22.5% in the assay with MOLT-4 leukemia and 5.37% (active) with SR leukemia.
On to `NC(CCl)=NCCC[C@H](N)C(=O)O`, for which the growth was 93.3% with SN12C renal; 85.2% with UO-31 renal; 96.7% with TK-10 renal; 105% in the assay with ACHN renal; 97.2% in the assay on CAKI-1 renal; 102% with A498 renal. Moreover, the growth in the assay with CCRF-CEM leukemia is 94.6%; with MOLT-4 leukemia it was 104%; in the assay with SR leukemia it was 93.5%.
As to `O=Nc1c(O)ccc2ccccc12.O=Nc1c(O)ccc2ccccc12.O=Nc1c([O-])ccc2ccccc12.[Fe+3]`, the growth in the assay on SN12C renal was 99.6%; in the assay on UO-31 renal, 60.2%; in the assay with TK-10 renal, 127%; with ACHN renal, 102%; with CAKI-1 renal, 106%; in the assay on A498 renal, 105%. Moreover, the growth in the assay with CCRF-CEM leukemia is 107%; in the assay with MOLT-4 leukemia it was 110%; in the assay with SR leukemia it was 105%.
Turning to `CCCC(c1nnnn1C1CCCCC1)N1CCN(C(=O)c2ccco2)CC1` (stereo not given), the growth in the assay with SN12C renal is 73.6%; in the assay on UO-31 renal, 82.3%; in the assay with TK-10 renal, 86.7%; in the assay with ACHN renal, 84.6%; with CAKI-1 renal it was 66.4%; in the assay with A498 renal it was 44.1%. In addition, the growth with CCRF-CEM leukemia is 24.1%; in the assay with MOLT-4 leukemia, 26.9%; in the assay on SR leukemia it was 6.95% (active).
Consider `O=C(O)CCCN1C(=O)C2C3CCC(C3)C2C1=O` (stereo not given), for which the growth in the assay on SN12C renal is 103%; in the assay with UO-31 renal, 90.5%; in the assay with TK-10 renal, 98.2%; in the assay with ACHN renal, 109%; with CAKI-1 renal, 97.2%; in the assay on A498 renal, 105%. The growth was 108% in the assay on CCRF-CEM leukemia, 104% in the assay on MOLT-4 leukemia and 112% in the assay on SR leukemia.
For the molecule `CCCCCCn1c(=N)n(CC(O)COc2cccc(C)c2)c2ccccc21` (stereo not given), the growth was 28.6% in the assay on SN12C renal; -96.1% (active) with UO-31 renal; -86.4% (active) in the assay with TK-10 renal; -52.9% (active) in the assay with ACHN renal; -21.6% (active) in the assay on CAKI-1 renal; -13% (active) in the assay on A498 renal. The growth was 1.25% (active) in the assay with CCRF-CEM leukemia, -3.39% (active) with MOLT-4 leukemia and -28.5% (active) with SR leukemia.
For the molecule `O=C(Nc1ccc(Cl)cc1)N1CCN(c2ccc3nncn3n2)CC1`, the growth with SN12C renal was 54.3%; in the assay on UO-31 renal, 36.1%; in the assay with TK-10 renal it was 42.3%; with ACHN renal, 8.04% (active); in the assay on CAKI-1 renal, 29.3%; in the assay on A498 renal, 21.5%. The figures for the growth in the assay on CCRF-CEM leukemia, with MOLT-4 leukemia and with SR leukemia were -9.45% (active), -41.5% (active) and -40.5% (active), respectively.
In the case of `CCOC(=O)c1cc2c(n1Cc1cc(OC)c(OC)c(OC)c1)-c1oncc1CCC2`, the growth in the assay with SN12C renal was 32.1%; in the assay on UO-31 renal, 38.3%; in the assay with TK-10 renal, 85.2%; in the assay on ACHN renal, 33.8%; with CAKI-1 renal, 43.7%; in the assay on A498 renal it was -22.9% (active). Further, the growth in the assay with CCRF-CEM leukemia was 5.78% (active); in the assay on MOLT-4 leukemia, 7.85% (active); in the assay on SR leukemia it was 2.12% (active).
As for `COc1ccc(Cn2c(Br)c3c(c2Br)-c2nc(N)sc2CC3)cc1`, the growth in the assay on SN12C renal was 41.2%; with UO-31 renal, 52.4%; in the assay on TK-10 renal it was 71.1%; in the assay with ACHN renal it was 55.2%; in the assay on CAKI-1 renal, 39%; with A498 renal, 11.6%. Also, the results for the growth with CCRF-CEM leukemia, with MOLT-4 leukemia and in the assay on SR leukemia were 4.26% (active), 4.01% (active) and 4.13% (active), respectively.
In the case of `Cc1cc(Nc2ccc(OCc3ccccc3)cc2)nc2cc(O)ccc12`, the growth is 78.2% with SN12C renal; 44.9% in the assay on UO-31 renal; 73.4% in the assay on TK-10 renal; 73.8% in the assay on ACHN renal; 72.3% in the assay with CAKI-1 renal; 95.8% in the assay with A498 renal. Also, the growth in the assay on CCRF-CEM leukemia is 8.27% (active); in the assay with MOLT-4 leukemia, 26%; with SR leukemia, -17.5% (active).
`O=c1[nH]nnc2c1ncn2C1OC(CO)C(O)C1O` (stereo not given): the growth in the assay on SN12C renal is 97.7%; with UO-31 renal, 36%; in the assay on TK-10 renal it was 39.8%; in the assay with ACHN renal, 30.2%; with CAKI-1 renal, 25.2%; in the assay with A498 renal, 86.7%. For the same molecule, the values for the growth in the assay on CCRF-CEM leukemia, in the assay with MOLT-4 leukemia and with SR leukemia were 27.5%, 26.3% and 37.7%, respectively.
On to `CCN1CCN(c2cc(C)c3cc(NC(=O)c4ccc(OC)c(OC)c4)ccc3n2)CC1`, for which the growth in the assay on SN12C renal is 44.7%; with UO-31 renal, 54%; in the assay on TK-10 renal, 57.6%; with ACHN renal it was 58.4%; with CAKI-1 renal, 48.1%; in the assay with A498 renal it was -3.67% (active). Moreover, the growth is 7.94% (active) with CCRF-CEM leukemia, 16.2% in the assay with MOLT-4 leukemia and 1.64% (active) in the assay on SR leukemia.
For the molecule `COC(=O)[C@@H]1CCCN1C(=O)[C@H]1CCCN1C(=O)[C@@H](Cc1c[nH]c2ccccc12)NC(=S)Nc1cc(C(F)(F)F)cc(C(F)(F)F)c1`, the growth is 44.4% in the assay on SN12C renal; 28.3% in the assay with UO-31 renal; 78.7% in the assay on TK-10 renal; 37.2% in the assay on ACHN renal; 22% with CAKI-1 renal; 57.7% in the assay with A498 renal. Also, the growth was 36.3% in the assay on CCRF-CEM leukemia, 16.3% with MOLT-4 leukemia and 5.25% (active) in the assay with SR leukemia.
For `O=CCCCC(O)C=O` (stereo not given), the growth in the assay with SN12C renal was 97.6%; with UO-31 renal, 81.5%; in the assay on TK-10 renal it was 104%; in the assay on ACHN renal, 103%; with CAKI-1 renal, 101%; with A498 renal, 98.7%. The growth in the assay with CCRF-CEM leukemia is 102%; in the assay with MOLT-4 leukemia it was 94%; in the assay with SR leukemia it was 90.5%.
`Oc1ccc(-c2nc(-c3ccc4oc5ccc(-c6[nH]c(-c7ccc(O)cc7)nc6-c6ccccc6)cc5c4c3)c(-c3ccccc3)[nH]2)cc1`: the growth was 39.3% with SN12C renal; 39.2% in the assay with UO-31 renal; 80.3% in the assay on TK-10 renal; 73.5% in the assay on ACHN renal; 69.5% in the assay on CAKI-1 renal; 77.5% in the assay with A498 renal. The growth in the assay on CCRF-CEM leukemia was 43.9%; in the assay with MOLT-4 leukemia, 57.1%; with SR leukemia it was 43.1%.
